Results filed as inconclusive are left out. Calls of active or inactive are those of the source. Unless noted, the call rests on the fitted dose curve; in most records, active means well fitted curve in the direction sought with a large enough effect; inconclusive means small, poorly fitted or top-dose-only effect, or another doubt; inactive means no such curve, though single readings can be large; an effect the other way counts as inactive or inconclusive.
Columns and labels:
[1] = AP1 Signaling Pathway (AID 357; active means well fitted curve in either direction with a large enough effect, not every such curve was filed as active;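 further: ME-180 reporter cells stimulated with EGF at its EC50 level; on the % scale 0 is the no-effect control and ±100 the full control effect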); conditions: ME-180 AP-1-bla reporter, EGF-induced, beta-lactamase ratio, 5 h; at 17.2 µM (top of the series) unless noted
How it was run: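 Cells are seeded overnight, exposed to compound titrations and an EC50 level of EGF for 5 hours at 37 °C, then loaded with CCF4 dye for 2.5 hours. Beta-lactamase activity under the AP-1 element is read as a blue/green ratio.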

[2] = molecular target: Cytochrome P450 1A2 (Homo sapiens) (UniProt P05177); assay: p450-cyp1a2 (AID 410; calls by dose curve;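 further: -100% = full effect of reference inhibitor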)
How it was run: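 20nM CYP1A2 with 100uM Luciferin-ME (at Km) in 100mM KPO4; compound preincubated 10 min, NADPH regeneration added, 60 min at room temperature. Luciferin quantified by luminescence after detection reagent; normalized to 57 uM furafylline.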

[3] = Stat Signaling Pathway (AID 446; active means well fitted curve in either direction with a large enough effect, not every such curve was filed as active;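 further: ME-180 cervical cancer cells given 40 pM IL-6 alongside compound; SIE-controlled beta-lactamase reporter measured as 460/530 nm FRET emission ratio; on the % scale 0 is the no-effect control and ±100 the full control effect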); conditions: ME-180 SIE beta-lactamase reporter, IL-6 stimulated, 5 h; at 17.2 µM (top of the series) unless noted
How it was run: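 ME-180 cells carrying a SIE-driven beta-lactamase reporter are stimulated with 40 pM IL-6 for 5 h at 37C in the presence of compound. The 460/530 nm FRET substrate ratio is read after 2.5 h at RT. Data are normalised to 300 pM IL-6 and to 125 nM JAK inhibitor controls.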

[4] = molecular target: Glucocorticoid receptor (Homo sapiens) (UniProt P04150); assay: GR-GFP Redistribution (AID 450;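 active means compounds whose dose series gives a full or clear partial fitted curve of increased nuclear translocation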; further: potency means the concentration at half of the fitted maximal effect)
[5] = molecular target: Glucocorticoid receptor (Homo sapiens) (UniProt P04150); assay: GR-EFC Redistribution (AID 451; calls by dose curve; further: potency means the concentration at half of the fitted maximal effect); conditions: CHO-K1 GR-EFC translocation, beta-gal luminescence, 2 h
How it was run: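 CHO-K1 cells expressing nuclear EA and GR-ED fragments of b-gal; compounds titrated up to 46 uM final, 2 h at 37 C. GR nuclear translocation read as complemented b-gal luminescence after 1 h RT detection.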

[6] = molecular target: Mitogen-activated protein kinase 10 (Mus musculus) (UniProt Q61831); assay: JNK3 AlphaScreen Assay (AID 530; active means well fitted curve in either direction with a large enough effect, not every such curve was filed as active;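 further: kinase came from lysate of stimulated human HepG2 cells; signal reports phosphorylation of biotinylated GST-cJun 1-79 at Ser73 with 10 µM ATP; on the % scale 0 is the no-effect control and ±100 the full control effect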)
How it was run: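 Pre-activated (IL-1β/TNFα) JNK3 in HepG2 lysates phosphorylates biotin-GST-cJun(1-79), 10 uM ATP; anti-phospho-cJun(Ser73) AlphaScreen read at room temperature, pH 7.6 Tris buffer. Compounds pre-incubated 15 min as titrations.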

[7] = molecular target: 3',5'-cyclic-AMP phosphodiesterase 4B (Homo sapiens) (UniProt Q07343); assay: qHTS Assay for Inhibitors of PDE-IV (AID 607; active means well fitted activation curve with a large enough effect in the main read-out, with a control signal flat, not every such curve was filed as active; further: % of control where 0% means no effect)
How it was run: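 HEK293 ACTOne cells with CNG channel (1000/well), endogenous PDE4; membrane potential dye, compounds up to 22.9 uM final. Fluorescence Ex 535/Em 590; RO 20-1724 (100 uM final) as reference.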

[8] = molecular target: Guanine nucleotide-binding protein G(i) subunit alpha-1 (Homo sapiens) (UniProt P63096); assay: qHTS Assay for Inhibitors of RGS12 GoLoco Motif Activity (Green Fluorophore) (AID 879);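 further: 0% = labeled peptide with Gαi1 and full inhibition = labeled peptide alone without protein; negative values mean loss of peptide binding seen as reduced polarization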
How it was run: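 Fluorescence polarization assay: 50 nM Gαi1 with 10 nM FITC-labeled RGS12 GoLoco peptide in 10 mM Tris pH 7.5, 150 mM NaCl, 0.1 mM GDP, 0.05% NP40, 10 min at room temperature with compound.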

[9] = qHTS Assay for Identification of Small Molecule Antagonists for NFkB Signaling Pathway (AID 895; active means well fitted inhibition curve with a large enough effect in the signal ratio, with a control signal flat, not every such curve was filed as active; the % refers to the signal ratio; further: potency means the concentration at half of the fitted maximal effect)
How it was run: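 ME-180 NFkB-bla cells (beta-lactamase under NFkB response element), plated overnight, treated with compound then 10 pM TNF alpha (about EC50) for 5 hrs at 37 C. LiveBLAzer FRET read at 460/530 nm emission, 405 nm excitation.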

[10] = molecular target: Muscarinic acetylcholine receptor M1 (Rattus norvegicus) (UniProt P08482); assay: qHTS Assay for Antagonists of Acetylcholine Muscarinic M1 Receptor: Kinetic Measurement of Intracellular Calcium Response (AID 943); further: potency means the concentration at half of the fitted maximal effect; nearly all actives have a fitted effect of over 75% in size
How it was run: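 CHO cells expressing rat M1 receptor, Fluo-4 loaded, preincubated 10 min with compound, then stimulated with EC80 carbachol (100 nM final). Kinetic calcium fluorescence over 4 min; response taken as peak over basal signal.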

[11] = molecular target: Muscarinic acetylcholine receptor M1 (Rattus norvegicus) (UniProt P08482); assay: qHTS Assay for Antagonists of Acetylcholine Muscarinic M1 Receptor: Measurement of IP-One Response (AID 944); further: nearly all actives have a fitted effect of over 75% in size; further: potency means the concentration at half of the fitted maximal effect
How it was run: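 CHO cells stably expressing rat M1, pretreated 10 min with compound, then stimulated 30 min with carbachol at EC80 (200 nM) in LiCl-containing buffer pH 7.4; IP1 accumulation read by HTRF competition (665/620 nm).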

[12] = molecular target: Pyruvate kinase (Leishmania mexicana) (UniProt Q27686); assay: qHTS Validation Assay for Inhibitors of Leishmania Mexicana Pyruvate Kinase (AID 945);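 further: 0% = DMSO only neutral control wells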
How it was run: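 Luminescent ATP detection (PKLight) after a 1 h room-temperature reaction of 0.2 nM LmPYK E451W mutant with 0.5 mM PEP and 0.1 mM ADP at pH 7.2. Activity is normalized to DMSO-only control wells.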

[13] = molecular target: Pyruvate kinase PKM (Homo sapiens) (UniProt P14618); assay: qHTS Assay for Activators of Human Muscle Pyruvate Kinase (AID 954; active means well fitted curve in the direction sought with a large enough effect, not every such curve was filed as active;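 further: 0% = uninhibited enzyme and -100% = no enzyme or full thiadiazolimine inhibition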)
How it was run: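 Purified human PKM2 (0.1 nM) with 0.5 mM PEP (Km) and 0.1 mM ADP in 50 mM imidazole pH 7.2, KCl, MgCl2, 1 h at room temperature; ATP formed read by coupled luciferase luminescence. Normalized to no-enzyme/110 uM thiadiazolimine inhibition; 0.3 nM enzyme column for activation.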

[14] = molecular target: Alpha-galactosidase A (Homo sapiens) (UniProt P06280); assay: Counterscreen for Glucocerebrosidase Inhibitors: qHTS Assay for Human alpha-Galactosidase at pH 4.5 (AID 992); further: 0% is about no effect
How it was run: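 Human enzyme (2 nM) with 80 uM 4-methylumbelliferyl alpha-D-galactopyranoside in 50 mM citric acid, 0.005% Tween-20, pH 4.5, 20 min at room temperature. Compounds 0.7 nM–77 uM; fluorescence Ex 365/Em 440 after pH 10 stop; AC50 from Hill fits.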

[15] = molecular target: alpha-glucosidase (Oryza sativa, rice) (UniProt Q653V4); assay: Counterscreen for Glucocerebrosidase Inhibitors: qHTS Assay for Rice alpha-Glucosidase at pH 5.0 (AID 997);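 further: 0% = full activity with enzyme and -100% = basal without enzyme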
How it was run: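 Rice alpha-glucosidase (4 nM final) with 400 uM 4-methylumbelliferyl-alpha-D-glucopyranoside in citrate buffer pH 5.0, 20 min at room temperature, stopped at pH 10; fluorescence 365/440 nm, compounds 0.7 nM–77 uM, AC50 from Hill fits.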

[16] = molecular target: Cytochrome P450 3A4 (Homo sapiens) (UniProt P08684); assay: qHTS Assay for Activators of Cytochrome P450 3A4 (AID 885); further: nearly all actives have a fitted effect of over 65% in size
How it was run: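 Human CYP3A4 (20 nM) with Luciferin-PPXE at 25 uM (its KM) in 200 mM KPO4; 10 min compound preincubation, then NADPH regeneration and 60 min reaction at RT. Luciferin read by luminescence; normalized to 57 uM ketoconazole full inhibition.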

[17] = qHTS Assay for Identification of Small Molecule Agonists for Thrombopoietin (TPO) Signaling Pathway (AID 917); further: on the % scale 0 is the no-effect control and ±100 the full control effect
How it was run: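 Reporter: GpIIb promoter–luciferase in murine Ba/F3 expressing human TPO receptor. Pre-starved of IL-3 overnight; compounds with 26 pM TPO, 24 hrs, 37 C/5% CO2; luminescence read.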

[18] = NFAT Signaling Pathway (AID 444; active means well fitted curve in either direction with a large enough effect, not every such curve was filed as active); conditions: Jurkat NFAT-bla M1, carbachol, beta-lactamase ratio, 5 h; at 17.2 µM (top of the series) unless noted
How it was run: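 Jurkat cells with NFAT-driven β-lactamase reporter and co-expressed M1 receptor, stimulated with carbachol (final 1 uM, ~EC50), compound titration, 5 h at 37 °C. CCF4 loaded 1 h at RT; 460/530 nm ratio gave %activity and AC50.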

[19] = molecular target: Cytochrome P450 2C19 (Homo sapiens) (UniProt P33261); assay: qHTS Assay for Inhibitors and Substrates of Cytochrome P450 2C19 (AID 899); further: nearly all actives have a fitted effect of over 60% in size
How it was run: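 Luminescent read-out of luciferin formed from Luciferin-H EGE (10uM, equal to KM). Enzyme 5nM in 50mM KPO4; compound added, 10 min at 37C, then NADPH regenerating system for 60 min at 37C. Full inhibition defined by 57uM ketoconazole.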

Sequence of Glucocorticoid receptor (Homo sapiens) (P04150 whole entry, looked up, the tested form may be a part): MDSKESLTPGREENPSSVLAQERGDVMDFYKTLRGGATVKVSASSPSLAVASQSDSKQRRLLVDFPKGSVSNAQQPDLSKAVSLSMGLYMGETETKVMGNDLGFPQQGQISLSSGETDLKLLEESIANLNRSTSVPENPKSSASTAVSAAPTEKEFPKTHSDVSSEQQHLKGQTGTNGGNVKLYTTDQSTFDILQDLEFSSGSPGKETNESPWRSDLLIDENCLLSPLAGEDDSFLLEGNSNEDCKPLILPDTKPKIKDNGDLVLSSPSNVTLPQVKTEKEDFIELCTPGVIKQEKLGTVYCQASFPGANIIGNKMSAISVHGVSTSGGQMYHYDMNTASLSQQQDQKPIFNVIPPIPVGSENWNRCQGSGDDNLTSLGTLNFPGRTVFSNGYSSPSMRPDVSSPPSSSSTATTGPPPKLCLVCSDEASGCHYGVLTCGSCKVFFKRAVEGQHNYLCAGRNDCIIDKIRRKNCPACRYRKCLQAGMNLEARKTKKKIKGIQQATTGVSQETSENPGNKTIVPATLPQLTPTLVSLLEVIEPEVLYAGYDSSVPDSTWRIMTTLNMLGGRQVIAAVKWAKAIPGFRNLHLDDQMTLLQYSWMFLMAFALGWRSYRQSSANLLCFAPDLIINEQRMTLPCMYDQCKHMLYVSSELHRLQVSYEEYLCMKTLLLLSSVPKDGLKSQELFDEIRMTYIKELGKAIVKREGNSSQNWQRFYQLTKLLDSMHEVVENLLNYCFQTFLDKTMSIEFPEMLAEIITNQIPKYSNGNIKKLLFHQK
Sequence of Cytochrome P450 1A2 (Homo sapiens) (P05177 whole entry, looked up): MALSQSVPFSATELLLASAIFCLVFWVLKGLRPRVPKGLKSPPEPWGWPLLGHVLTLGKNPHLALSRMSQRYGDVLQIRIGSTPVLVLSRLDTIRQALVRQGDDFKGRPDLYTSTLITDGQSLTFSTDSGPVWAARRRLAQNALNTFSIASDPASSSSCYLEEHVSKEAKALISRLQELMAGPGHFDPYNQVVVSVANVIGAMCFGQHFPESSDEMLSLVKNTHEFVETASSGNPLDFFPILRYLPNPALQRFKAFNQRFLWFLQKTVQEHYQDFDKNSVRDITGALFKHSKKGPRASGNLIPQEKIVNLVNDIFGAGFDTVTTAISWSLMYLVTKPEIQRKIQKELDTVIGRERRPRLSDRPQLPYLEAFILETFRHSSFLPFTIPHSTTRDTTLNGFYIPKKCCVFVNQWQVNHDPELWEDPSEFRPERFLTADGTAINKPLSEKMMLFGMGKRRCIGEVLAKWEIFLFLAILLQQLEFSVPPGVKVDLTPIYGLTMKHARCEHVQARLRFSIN
Sequence of Pyruvate kinase (Leishmania mexicana) (Q27686 2-499 E452W): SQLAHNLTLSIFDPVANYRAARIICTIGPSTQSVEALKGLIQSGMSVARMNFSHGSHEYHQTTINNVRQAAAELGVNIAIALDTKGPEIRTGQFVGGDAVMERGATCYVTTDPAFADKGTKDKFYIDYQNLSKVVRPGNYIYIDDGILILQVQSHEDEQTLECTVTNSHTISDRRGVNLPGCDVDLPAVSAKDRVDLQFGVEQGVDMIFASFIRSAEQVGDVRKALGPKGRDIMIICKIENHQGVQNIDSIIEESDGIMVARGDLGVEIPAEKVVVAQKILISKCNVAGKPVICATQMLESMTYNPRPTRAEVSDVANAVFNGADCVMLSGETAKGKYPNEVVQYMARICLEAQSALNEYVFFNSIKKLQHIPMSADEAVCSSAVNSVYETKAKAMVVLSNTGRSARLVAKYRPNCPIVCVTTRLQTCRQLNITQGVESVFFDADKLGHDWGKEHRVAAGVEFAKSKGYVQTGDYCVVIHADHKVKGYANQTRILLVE
Sequence of Pyruvate kinase PKM (Homo sapiens) (P14618 whole entry, looked up): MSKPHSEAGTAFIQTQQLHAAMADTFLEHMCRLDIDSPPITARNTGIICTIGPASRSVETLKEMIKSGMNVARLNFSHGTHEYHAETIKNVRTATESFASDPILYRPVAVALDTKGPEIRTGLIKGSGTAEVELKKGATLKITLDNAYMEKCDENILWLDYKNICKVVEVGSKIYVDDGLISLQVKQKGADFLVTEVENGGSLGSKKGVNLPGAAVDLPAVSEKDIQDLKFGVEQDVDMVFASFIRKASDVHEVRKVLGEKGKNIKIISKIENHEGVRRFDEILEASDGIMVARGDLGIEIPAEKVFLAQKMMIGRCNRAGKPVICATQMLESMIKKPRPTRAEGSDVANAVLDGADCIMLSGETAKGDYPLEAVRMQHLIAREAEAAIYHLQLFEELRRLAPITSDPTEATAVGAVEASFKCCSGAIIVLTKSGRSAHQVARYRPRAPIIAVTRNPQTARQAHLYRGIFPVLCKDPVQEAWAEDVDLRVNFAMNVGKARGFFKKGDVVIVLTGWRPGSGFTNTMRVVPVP
Sequence of Alpha-galactosidase A (Homo sapiens) (P06280 whole entry, looked up): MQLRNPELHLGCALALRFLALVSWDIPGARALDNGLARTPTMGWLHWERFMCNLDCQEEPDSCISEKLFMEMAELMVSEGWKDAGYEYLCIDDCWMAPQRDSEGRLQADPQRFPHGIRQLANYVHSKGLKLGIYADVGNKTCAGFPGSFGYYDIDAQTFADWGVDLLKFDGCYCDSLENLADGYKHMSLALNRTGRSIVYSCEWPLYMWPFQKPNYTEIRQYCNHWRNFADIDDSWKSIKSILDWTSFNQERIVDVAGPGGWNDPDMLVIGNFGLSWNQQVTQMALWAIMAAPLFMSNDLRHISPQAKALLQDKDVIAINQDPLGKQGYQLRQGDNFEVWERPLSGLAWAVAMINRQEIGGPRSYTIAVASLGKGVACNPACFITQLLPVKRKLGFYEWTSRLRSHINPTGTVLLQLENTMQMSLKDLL
Sequence of Muscarinic acetylcholine receptor M1 (Rattus norvegicus) (P08482 whole entry, looked up): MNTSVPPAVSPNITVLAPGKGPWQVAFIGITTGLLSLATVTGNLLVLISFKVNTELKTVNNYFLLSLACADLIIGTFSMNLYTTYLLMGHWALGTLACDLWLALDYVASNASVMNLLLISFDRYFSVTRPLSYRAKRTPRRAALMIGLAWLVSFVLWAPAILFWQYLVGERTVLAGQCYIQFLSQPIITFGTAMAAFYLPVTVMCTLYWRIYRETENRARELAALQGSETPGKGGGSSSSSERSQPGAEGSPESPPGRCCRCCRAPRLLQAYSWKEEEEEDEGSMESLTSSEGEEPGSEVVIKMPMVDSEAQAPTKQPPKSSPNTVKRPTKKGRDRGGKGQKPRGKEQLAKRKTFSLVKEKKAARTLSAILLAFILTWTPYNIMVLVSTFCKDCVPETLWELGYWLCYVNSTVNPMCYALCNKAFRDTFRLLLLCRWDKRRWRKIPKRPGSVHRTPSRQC
Sequence of 3',5'-cyclic-AMP phosphodiesterase 4B (Homo sapiens) (Q07343 whole entry, looked up): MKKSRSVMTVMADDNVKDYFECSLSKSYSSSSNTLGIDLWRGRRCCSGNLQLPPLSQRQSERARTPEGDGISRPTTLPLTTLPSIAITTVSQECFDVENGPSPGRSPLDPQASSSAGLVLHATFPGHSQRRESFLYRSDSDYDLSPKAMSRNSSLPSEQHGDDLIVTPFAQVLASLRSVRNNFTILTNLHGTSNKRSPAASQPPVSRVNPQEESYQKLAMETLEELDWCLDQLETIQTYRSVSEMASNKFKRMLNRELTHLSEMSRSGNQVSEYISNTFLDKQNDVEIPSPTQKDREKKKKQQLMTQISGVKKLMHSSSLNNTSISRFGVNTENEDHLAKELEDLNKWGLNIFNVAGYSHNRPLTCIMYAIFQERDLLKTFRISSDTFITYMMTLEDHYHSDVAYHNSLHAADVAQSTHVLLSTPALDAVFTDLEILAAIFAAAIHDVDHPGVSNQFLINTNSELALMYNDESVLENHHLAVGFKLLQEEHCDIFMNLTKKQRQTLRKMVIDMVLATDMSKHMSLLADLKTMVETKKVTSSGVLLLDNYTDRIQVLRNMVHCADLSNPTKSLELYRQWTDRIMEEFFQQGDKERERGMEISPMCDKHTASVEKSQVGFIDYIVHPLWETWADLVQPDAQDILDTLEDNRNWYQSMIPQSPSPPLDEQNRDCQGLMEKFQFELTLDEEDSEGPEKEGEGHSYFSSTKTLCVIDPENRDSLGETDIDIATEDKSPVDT
Sequence of Guanine nucleotide-binding protein G(i) subunit alpha-1 (Homo sapiens) (P63096 whole entry, looked up): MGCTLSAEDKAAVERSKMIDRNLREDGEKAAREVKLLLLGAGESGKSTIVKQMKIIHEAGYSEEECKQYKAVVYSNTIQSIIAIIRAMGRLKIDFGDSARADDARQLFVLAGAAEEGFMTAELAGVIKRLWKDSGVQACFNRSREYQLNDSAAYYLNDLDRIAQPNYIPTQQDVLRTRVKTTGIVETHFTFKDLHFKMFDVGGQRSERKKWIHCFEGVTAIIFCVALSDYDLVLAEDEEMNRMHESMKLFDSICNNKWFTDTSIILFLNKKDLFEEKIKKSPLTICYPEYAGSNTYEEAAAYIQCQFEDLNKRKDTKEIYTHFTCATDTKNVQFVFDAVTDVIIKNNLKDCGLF
Sequence of Cytochrome P450 2C19 (Homo sapiens) (P33261 whole entry, looked up): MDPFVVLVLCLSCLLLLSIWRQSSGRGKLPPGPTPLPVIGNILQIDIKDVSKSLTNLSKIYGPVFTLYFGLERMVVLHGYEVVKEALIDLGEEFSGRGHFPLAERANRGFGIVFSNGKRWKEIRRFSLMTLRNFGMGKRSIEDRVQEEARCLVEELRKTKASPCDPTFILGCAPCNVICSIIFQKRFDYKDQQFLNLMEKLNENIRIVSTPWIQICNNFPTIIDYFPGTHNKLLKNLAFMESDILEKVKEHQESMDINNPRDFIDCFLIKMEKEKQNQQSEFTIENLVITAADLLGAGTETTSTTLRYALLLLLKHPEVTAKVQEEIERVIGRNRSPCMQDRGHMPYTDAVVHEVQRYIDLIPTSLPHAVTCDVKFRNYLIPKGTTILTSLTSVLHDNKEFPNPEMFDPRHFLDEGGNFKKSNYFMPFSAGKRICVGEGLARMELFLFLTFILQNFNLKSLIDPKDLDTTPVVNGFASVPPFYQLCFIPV

O[Si@](CCCN1CCCCC1)(c1ccc(F)cc1)C1CCCCC1
inactive: activity change, negative = inhibition [1] 11.3% [at 38 µM] | Potency [2] | activity, negative = inhibition [3] 1.42% [at 38 µM] | Potency [4] > 46 µM | Potency [5] > 46 µM | Potency [6] | Potency [7] | outcome [8] | Potency [9] | Potency [12] | outcome [13] | outcome [14] | outcome [15]
active: Potency [10] 0.178 µM | Potency [11] 1.41 µM

CC1CCN(CC[C@@H]2CCCN2S(=O)(=O)c2cccc(O)c2)CC1
active: Potency [10] 14.1 µM | Potency [11] 14.1 µM
inactive: activity change, negative = inhibition [1] 2.33% [at 38 µM] | Potency [2] | activity, negative = inhibition [3] -6.42% [at 38 µM] | Potency [4] > 46 µM | Potency [5] > 46 µM | Potency [7] | outcome [8] | Potency [16] | Potency [17] | Potency [12] | outcome [13] | outcome [14] | outcome [15]

C[C@@]12CCC(=O)C=C1CC[C@@H]1[C@@H]2[C@H](O)C[C@]2(C)[C@@H]1CC[C@]2(O)C(=O)COC(=O)CCC(=O)O
active: Potency [4] 0.112 µM | Potency [5] 1.12 µM | Potency [9] 0.224 µM
inactive: activity change, negative = inhibition [1] -0.329% [at 38 µM] | Potency [2] | activity, negative = inhibition [3] -14.6% [at 38 µM] | Potency [6] | Potency [7] | outcome [8] | Potency [17] | Potency [11] | Potency [12] | outcome [13] | outcome [14] | outcome [15]

CCOC(=O)CC1=C(C(=O)OCC)C(c2ccc(OC)c(OC)c2)C(C#N)=C(N)O1 (stereo not given)
inactive: activity change, negative = inhibition [1] 1.15% | activity change, negative = inhibition [18] -21.5% | activity, negative = inhibition [3] 5.77%

COc1cc2nc(N3CCN(C(=O)[C@H]4COc5ccccc5O4)CC3)nc(N)c2cc1OC
inactive: activity change, negative = inhibition [1] -28.6% [at 38 µM] | Potency [2] | activity, negative = inhibition [3] -8.72% [at 38 µM] | Potency [6] | Potency [7] | outcome [8] | outcome [19] | Potency [17] | Potency [12] | outcome [13] | outcome [14] | outcome [15]

Reference: PubChem BioAssay (NCATS)
